This note sets out measurements from PubChem BioAssay (NCI).

Several values for one entry are separate records, joined by “and”; a condition that tells them apart may be missing. Identical values can stand only once. The panel holds about 83,000 compounds, 20% with a hit somewhere; the sample as a whole holds those more often.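 Note: values are percent growth. 100 is the growth of untreated cells, values between 100 and 0 indicate rising inhibition; between -100 and 0 indicates cell death.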 Activity calls are given as the source filed them. The calls were made as follows: active = growth percent below 10; inactive = the rest.

Among the test systems are SR leukemia; RPMI-8226 leukemia; OVCAR-8 ovarian; OVCAR-5 ovarian; OVCAR-4 ovarian; SK-OV-3 ovarian; IGROV1 ovarian; OVCAR-3 ovarian; HS 578T breast; NCI/ADR-RES ovarian; T-47D breast; BT-549 breast; MDA-MB-435 melanoma; SW-620 colon; MCF7 breast; HCT-116 colon; HCC-2998 colon; KM12 colon.
Holding throughout (experiment): NCI-60 one-dose screen, 48 h (100 = growth as untreated, 0 = no growth, -100 = all killed)
Holding throughout (settings): 10 µM unless noted

In the case of `Cc1cc2nc3ccc(=[N+](C)C)cc-3sc2cc1N`, the growth is -4.11% (active) in the assay on SR leukemia; -10.3% (active) and -38.2% (active) in the assay on RPMI-8226 leukemia; 4.72% (active) and 7.29% (active) with OVCAR-8 ovarian; -57.5% (active) and -0.424% (active) in the assay on OVCAR-5 ovarian; 8.09% (active) in the assay with OVCAR-4 ovarian; 8.62% (active) and 45.8% (inactive) in the assay on SK-OV-3 ovarian. Further, the growth in the assay on IGROV1 ovarian was -55.6% (active) and 10.3% (inactive); in the assay with OVCAR-3 ovarian, -15.2% (active) and -44% (active); in the assay with HS 578T breast, 41.1% (inactive) and -0.376% (active); in the assay with NCI/ADR-RES ovarian, 1.81% (active) and 2.67% (active); with T-47D breast, -25.1% (active) and 1.21% (active); in the assay with BT-549 breast, 48.9% (inactive) and 50.4% (inactive). Moreover, the growth in the assay on MDA-MB-435 melanoma was -68.9% (active) and -41.4% (active); with SW-620 colon, -19.7% (active) and -9.28% (active); in the assay on MCF7 breast, -3.34% (active) and -28.7% (active); in the assay on HCT-116 colon it was -22.8% (active) and 4.49% (active); with HCC-2998 colon it was 18.8% (inactive); in the assay with KM12 colon, 5.96% (active) and -2.21% (active).
Turning to `O=P(O)(O)OC1C(OP(=O)(O)O)C(OP(=O)(O)O)C(OP(=O)(O)O)C(OP(=O)(O)O)C1OP(=O)(O)O.[Cu+2]` (stereo unspecified), the growth in the assay on SR leukemia was 81.4% (inactive); in the assay with RPMI-8226 leukemia, 101% (inactive); in the assay on OVCAR-8 ovarian, 76.8% (inactive); in the assay with OVCAR-5 ovarian, 155% (inactive); with OVCAR-4 ovarian, 110% (inactive); in the assay on SK-OV-3 ovarian, 114% (inactive). Also, the growth in the assay on IGROV1 ovarian is 86.9% (inactive); in the assay on OVCAR-3 ovarian, 123% (inactive); with HS 578T breast, 92.4% (inactive); in the assay with NCI/ADR-RES ovarian, 97.3% (inactive); in the assay with T-47D breast, 101% (inactive); in the assay on BT-549 breast it was 126% (inactive). The growth with MDA-MB-435 melanoma is 101% (inactive); with SW-620 colon, 95.6% (inactive); in the assay on MCF7 breast, 86.8% (inactive); with HCT-116 colon, 96.6% (inactive); in the assay on HCC-2998 colon, 96.3% (inactive); with KM12 colon, 100% (inactive).
As to `Nc1ccc(Cl)c(S(=O)(=O)O)c1`, the growth with SR leukemia is 103% (inactive); in the assay with RPMI-8226 leukemia it was 111% (inactive); with OVCAR-8 ovarian, 93.3% (inactive); in the assay on OVCAR-5 ovarian, 95.7% (inactive); in the assay on OVCAR-4 ovarian, 106% (inactive); in the assay with SK-OV-3 ovarian, 99.5% (inactive). For the same molecule, the growth in the assay with IGROV1 ovarian is 102% (inactive); with OVCAR-3 ovarian it was 101% (inactive); in the assay with HS 578T breast, 98.8% (inactive); with NCI/ADR-RES ovarian, 103% (inactive); with T-47D breast, 92.4% (inactive); in the assay on BT-549 breast, 96% (inactive). The growth in the assay with MDA-MB-435 melanoma is 107% (inactive); in the assay on SW-620 colon, 99.1% (inactive); in the assay with MCF7 breast, 101% (inactive); in the assay with HCT-116 colon, 102% (inactive); in the assay on HCC-2998 colon, 110% (inactive); in the assay with KM12 colon, 103% (inactive).
For the molecule `Cc1c(O)nc(N)[nH]c1=O`, the growth in the assay with SR leukemia is 125% (inactive); in the assay with RPMI-8226 leukemia it was 100% (inactive); with OVCAR-8 ovarian it was 101% (inactive); with OVCAR-5 ovarian, 106% (inactive); in the assay on OVCAR-4 ovarian it was 118% (inactive); in the assay on SK-OV-3 ovarian, 112% (inactive). Also, the growth in the assay with IGROV1 ovarian is 118% (inactive); with OVCAR-3 ovarian, 121% (inactive); in the assay with HS 578T breast, 101% (inactive); in the assay with NCI/ADR-RES ovarian, 102% (inactive); in the assay on T-47D breast, 114% (inactive); with BT-549 breast it was 116% (inactive). Moreover, the growth with MDA-MB-435 melanoma was 103% (inactive); in the assay with SW-620 colon, 102% (inactive); in the assay on MCF7 breast, 99% (inactive); in the assay on HCT-116 colon, 103% (inactive); in the assay with HCC-2998 colon, 92.8% (inactive); with KM12 colon, 106% (inactive).
Consider `CCCC(=O)Oc1ccc(CC)cc1`, for which the growth with SR leukemia is 90.5% (inactive); in the assay with RPMI-8226 leukemia, 108% (inactive); with OVCAR-8 ovarian, 98.1% (inactive); with OVCAR-5 ovarian, 102% (inactive); with OVCAR-4 ovarian it was 97.3% (inactive); in the assay with SK-OV-3 ovarian, 103% (inactive). Moreover, the growth with IGROV1 ovarian was 104% (inactive); in the assay with OVCAR-3 ovarian, 115% (inactive); with HS 578T breast, 113% (inactive); in the assay with NCI/ADR-RES ovarian, 105% (inactive); with T-47D breast it was 90.9% (inactive); in the assay with BT-549 breast, 107% (inactive). Besides, the growth with MDA-MB-435 melanoma is 107% (inactive); with SW-620 colon, 111% (inactive); with MCF7 breast, 92.4% (inactive); in the assay on HCT-116 colon it was 101% (inactive); with HCC-2998 colon, 102% (inactive); in the assay with KM12 colon, 102% (inactive).
`CC(CN(C)C)CN1c2ccccc2Sc2ccccc21` (stereo unspecified): the growth is 79.1% (inactive) and 96.2% (inactive) and 45.7% (inactive) in the assay with SR leukemia; 74.9% (inactive) with RPMI-8226 leukemia; 95.7% (inactive) and 109% (inactive) and 101% (inactive) in the assay on OVCAR-8 ovarian; 88.9% (inactive) and 79.7% (inactive) with OVCAR-5 ovarian; 88.1% (inactive) and 102% (inactive) and 84% (inactive) with OVCAR-4 ovarian; 97.2% (inactive) and 95.8% (inactive) and 101% (inactive) in the assay on SK-OV-3 ovarian. For the same molecule, the growth with IGROV1 ovarian was 73.5% (inactive) and 92% (inactive); in the assay on OVCAR-3 ovarian it was 114% (inactive) and 98.6% (inactive) and 90.7% (inactive); in the assay on HS 578T breast it was 77.5% (inactive) and 91.1% (inactive) and 67.1% (inactive); with NCI/ADR-RES ovarian it was 79.2% (inactive) and 85.1% (inactive) and 81.4% (inactive); in the assay with T-47D breast, 79.4% (inactive) and 88.3% (inactive); in the assay on BT-549 breast, 79% (inactive) and 91.8% (inactive) and 80.2% (inactive). In addition, the growth was 76.3% (inactive) and 85% (inactive) and 75.7% (inactive) in the assay with MDA-MB-435 melanoma; 86.9% (inactive) and 83.8% (inactive) and 88.8% (inactive) in the assay with SW-620 colon; 88.2% (inactive) and 94.2% (inactive) and 82.2% (inactive) with MCF7 breast; 59.3% (inactive) and 63.9% (inactive) and 94.9% (inactive) with HCT-116 colon; 78.4% (inactive) and 97.8% (inactive) and 83.4% (inactive) with HCC-2998 colon; 95.4% (inactive) and 104% (inactive) and 89.5% (inactive) in the assay on KM12 colon.
For `O=C1c2ccccc2CN1c1ccccc1`, the growth in the assay on SR leukemia was 84.5% (inactive); with RPMI-8226 leukemia, 107% (inactive); with OVCAR-8 ovarian, 104% (inactive); in the assay on OVCAR-5 ovarian it was 98% (inactive); in the assay with OVCAR-4 ovarian it was 99.3% (inactive); in the assay on SK-OV-3 ovarian, 105% (inactive). The growth with IGROV1 ovarian was 123% (inactive); with OVCAR-3 ovarian it was 108% (inactive); in the assay with HS 578T breast, 115% (inactive); in the assay on NCI/ADR-RES ovarian it was 105% (inactive); in the assay with T-47D breast it was 95.8% (inactive); in the assay with BT-549 breast, 96.6% (inactive). The growth in the assay with MDA-MB-435 melanoma is 97.9% (inactive); in the assay with SW-620 colon, 105% (inactive); in the assay on MCF7 breast, 106% (inactive); with HCT-116 colon it was 91.7% (inactive); with HCC-2998 colon it was 128% (inactive); in the assay on KM12 colon, 101% (inactive).
